Test systems include HCT-15 colon; HT29 colon; SNB-75 CNS; SNB-19 CNS; U251 CNS; PC-3 prostate; SK-MEL-5 melanoma; UACC-62 melanoma; LOX IMVI melanoma; SK-MEL-28 melanoma.
What all share (test): NCI-60 one-dose screen, 48 h (100 = growth as untreated, 0 = no growth, -100 = all killed)
Common to all, as to settings: 10 µM unless noted

The panel holds about 83,000 compounds, 20% with a hit somewhere; the sample as a whole holds those more often.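 Testing used 96-well plates and a 48-hour single-concentration exposure. Example: -40 means 40% of the starting cells died.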 A number with no mark means an inactive call. Activity calls are given as the source filed them. Rule for the calls: active = growth percent below 10; inactive = the rest.

As to `COc1ccc2nc(-c3ccc(Cl)cc3)cc(C(=O)N3N=C(c4ccc(N)cc4)CC3c3ccccc3)c2c1` (stereo not given), the growth is 26.7% with HCT-15 colon; 19.6% with HT29 colon; 44.3% in the experiment on SNB-75 CNS; 49.6% with SNB-19 CNS; 50.7% in the experiment on U251 CNS; 35.9% with PC-3 prostate. Moreover, the growth in the experiment on SK-MEL-5 melanoma was 39.4%; in the experiment with UACC-62 melanoma, 37%; in the experiment with LOX IMVI melanoma, 40.4%; with SK-MEL-28 melanoma it was 61.7%.

For `COc1ccc(C(=O)c2cc(OC)c(OC)c(OC)c2)cc1OC(=O)CCl`, the growth is 17% in the experiment with HCT-15 colon; 21.6% in the experiment on HT29 colon; 60.8% in the experiment on SNB-75 CNS; 31.3% in the experiment with SNB-19 CNS; -16.9% (active) in the experiment with U251 CNS; 17% in the experiment on PC-3 prostate. Further, the growth is -34% (active) in the experiment on SK-MEL-5 melanoma, 45.2% in the experiment on UACC-62 melanoma, 19% in the experiment with LOX IMVI melanoma and 60.8% in the experiment on SK-MEL-28 melanoma.

Regarding `COc1cc(NC(=O)COc2cc(C)nc3ccc(OC)cc23)cc(OC)c1`, the growth is 90.9% with HCT-15 colon; 91.7% in the experiment on HT29 colon; 77.3% in the experiment on SNB-75 CNS; 91.4% in the experiment with SNB-19 CNS; 91% in the experiment with U251 CNS; 81.9% with PC-3 prostate. The growth in the experiment on SK-MEL-5 melanoma is 76%; with UACC-62 melanoma, 74.4%; in the experiment with LOX IMVI melanoma it was 85.8%; in the experiment on SK-MEL-28 melanoma, 102%.

In the case of `Cc1[nH]c(N=Nc2ccccc2)nc1N=Nc1ccccc1`, the growth in the experiment on HCT-15 colon is 22.8%; in the experiment with HT29 colon, 31.2%; in the experiment on SNB-75 CNS it was 45.1%; with SNB-19 CNS, 47.7%; with U251 CNS, 15.9%; in the experiment on PC-3 prostate it was 36.4%. The growth in the experiment on SK-MEL-5 melanoma was 48.1%; with UACC-62 melanoma, -19.7% (active); in the experiment with LOX IMVI melanoma it was 3.24% (active); with SK-MEL-28 melanoma it was 52.2%.

On to `Cc1nc(C)c(C)nc1C`, for which the growth is 109% with HCT-15 colon; 97% in the experiment on HT29 colon; 101% with SNB-75 CNS; 99.2% in the experiment with SNB-19 CNS; 96.7% with U251 CNS; 98.3% in the experiment with PC-3 prostate. In addition, the growth with SK-MEL-5 melanoma is 102%; in the experiment with UACC-62 melanoma it was 101%; in the experiment with LOX IMVI melanoma, 101%; in the experiment with SK-MEL-28 melanoma it was 113%.

With `CC[C@]12C=CCN3CC[C@@]4(c5cc(NC(=O)CCC(=O)O[C@H]6CC[C@H]7[C@@H]8CC[C@H]9CC(=O)CC[C@]9(C)[C@H]8CC[C@]67C)c(OC)cc5N(C)[C@H]4[C@@](O)(C(=O)OC)[C@@H]1OC(C)=O)[C@@H]32`, the growth was 58.2% with HCT-15 colon; 39% in the experiment on HT29 colon; 57.1% in the experiment with SNB-75 CNS; 84.7% with SNB-19 CNS; 64.3% with U251 CNS; 47.7% in the experiment with PC-3 prostate. The growth in the experiment on SK-MEL-5 melanoma was 54.4%; with UACC-62 melanoma, 81.2%; in the experiment on LOX IMVI melanoma it was 78.1%; in the experiment with SK-MEL-28 melanoma, 92.5%.

`CN(C)C1=NCCN1`: the growth was 108% with HCT-15 colon; 88.3% in the experiment with HT29 colon; 75.8% with SNB-75 CNS; 111% with SNB-19 CNS; 96.9% in the experiment with U251 CNS; 80% with PC-3 prostate. Also, the growth in the experiment on SK-MEL-5 melanoma was 103%; with UACC-62 melanoma, 102%; in the experiment on LOX IMVI melanoma, 99.2%; with SK-MEL-28 melanoma, 113%.

With `CCOC(=O)c1c(C)nc2c(c1N)/C(=C/c1cccs1)C(=O)N2c1ccc(OC)cc1`, the growth in the experiment on HCT-15 colon was 72.8%; in the experiment with HT29 colon, 51.3%; in the experiment with SNB-75 CNS, 30.6%; with SNB-19 CNS, 42.2%; in the experiment on U251 CNS, 12.4%; in the experiment on PC-3 prostate, 35%. In addition, the growth was 45.7% in the experiment on SK-MEL-5 melanoma, 38.3% in the experiment on UACC-62 melanoma, 37.6% in the experiment with LOX IMVI melanoma and 37% in the experiment with SK-MEL-28 melanoma.

For `O=C(CN1N=C(c2ccc(F)cc2)CCC1=O)Nc1nc2ccccc2s1`, the growth in the experiment with HCT-15 colon was 86%; with HT29 colon, 1.85% (active); in the experiment on SNB-75 CNS, -49.1% (active); in the experiment with SNB-19 CNS, 94.4%; in the experiment with U251 CNS it was 16%; in the experiment on PC-3 prostate it was 5.7% (active). Besides, the growth is 89.3% with SK-MEL-5 melanoma, 79.6% in the experiment with UACC-62 melanoma, -89.5% (active) in the experiment with LOX IMVI melanoma and 100% in the experiment on SK-MEL-28 melanoma.

`C=C1C(=O)O[C@H]2[C@H]1CC/C(COC(=O)CCCCCCCC(=O)OC/C1=C/CC[C@@]3(C)O[C@H]3[C@H]3OC(=O)C(=C)[C@@H]3CC1)=C\CC[C@@]1(C)O[C@@H]21`: the growth in the experiment with HCT-15 colon was -4.93% (active); with HT29 colon it was -8.08% (active); in the experiment with SNB-75 CNS, 68%; in the experiment on SNB-19 CNS, 55%; with U251 CNS it was 32.3%; with PC-3 prostate, 15.2%. Moreover, the growth in the experiment with SK-MEL-5 melanoma is 17.5%; with UACC-62 melanoma, -10.2% (active); in the experiment on LOX IMVI melanoma it was -51.9% (active); in the experiment on SK-MEL-28 melanoma, 20.7%.

On to `COC(=O)/C=C1\SC(=Nc2cccc(Cl)c2)N(CCc2c[nH]c3ccccc23)C1=O`, for which the growth in the experiment with HCT-15 colon was 29%; in the experiment with HT29 colon, 8.6% (active); in the experiment with SNB-75 CNS, 84.5%; in the experiment on SNB-19 CNS it was 54.4%; in the experiment on U251 CNS, 41.1%; with PC-3 prostate, 31.8%. Further, the growth with SK-MEL-5 melanoma was 63.3%; in the experiment on UACC-62 melanoma, 18.3%; in the experiment on LOX IMVI melanoma, 5.31% (active); with SK-MEL-28 melanoma it was 64.8%.

In the case of `CC(C)(C)c1ccc2oc(=O)n(SC(Cl)(Cl)Cl)c2c1`, the growth in the experiment on HCT-15 colon is 99.1%; with HT29 colon it was 90.4%; in the experiment with SNB-75 CNS, 98.1%; in the experiment on SNB-19 CNS, 112%; with U251 CNS, 104%; in the experiment with PC-3 prostate it was 99.3%. Moreover, the growth in the experiment on SK-MEL-5 melanoma was 107%; in the experiment on UACC-62 melanoma, 109%; in the experiment on LOX IMVI melanoma, 93.4%; in the experiment on SK-MEL-28 melanoma, 112%.

(Values after PubChem BioAssay (NCI).)
